Inconclusive results are not listed. The source made the active and inactive calls. Unless noted, the call rests on the fitted dose curve; in most records, active means well fitted curve in the direction sought with a large enough effect in the repeat runs; inconclusive means weak or mixed curves; inactive means no such curve, though single readings can be large; an effect the other way counts as inactive or inconclusive.
Columns and labels:
[1] = qHTS assay to identify small molecule agonists of the peroxisome proliferator-activated receptor delta (PPARd) signaling pathway - cell viability counter screen (AID 743211); further: nearly all actives have a fitted effect of over 55% in size
Outline: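 In the same wells used for beta-lactamase reporter measurement, cytotoxicity is scored by CellTiter-Glo. HEK293H PPARd-bla cells receive compound for 17 h at 37C following a 5 h settling period.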

[2] = qHTS assay to identify small molecule antagonists of the peroxisome proliferator-activated receptor delta (PPARd) signaling pathway - cell viability counter screen (AID 743213); further: nearly all actives have a fitted effect of over 50% in size
Outline: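 PPARd-bla HEK293H cells were treated with compounds plus agonist L165041 (300 nM final) for 17 h at 37 C. Viability was then read in the same wells by CellTiter-Glo luminescence after 30 min at room temperature.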

[3] = target: Bile acid receptor (Homo sapiens) (UniProt Q96RI1); test: qHTS assay to identify small molecule antagonists of the farnesoid-X-receptor (FXR) signaling pathway (AID 743217; active means well fitted inhibition curve with a large enough effect in the signal ratio in the repeat runs, not every such curve was filed as active; the % refers to the signal ratio)
Outline: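 Cells carrying a UAS-driven beta-lactamase reporter (GeneBLAzer FXR-UAS-bla HEK 293T) were plated and rested 5 h at 37 °C. Compounds in DMSO were added alongside chenodeoxycholic acid agonist at 50 uM final and left 16 h at 37 °C before FRET substrate readout.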

[4] = target: Bile acid receptor (Homo sapiens) (UniProt Q96RI1); test: qHTS assay to identify small molecule agonists of the farnesoid-X-receptor (FXR) signaling pathway (AID 743220; active means well fitted activation curve with a large enough effect in the signal ratio in the repeat runs, not every such curve was filed as active; the % refers to the signal ratio)
Outline: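 FXR-UAS-bla HEK 293T cells carrying a UAS-driven beta-lactamase reporter were plated for 5 h at 37C/5% CO2, then exposed to DMSO-dissolved Tox21 10K compounds for 16 h at 37C. A LiveBLAzer B/G FRET substrate was loaded for 2 h at room temperature before fluorescence reading.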

[5] = qHTS assay to identify small molecule antagonists of the farnesoid-X-receptor (FXR) signaling pathway - cell viability counter screen (AID 743221; active means well fitted cell-killing curve with a large enough effect in the repeat runs, not every such curve was filed as active; further: nearly all actives have a fitted effect of over 50% in size)
Outline: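 Here viability was scored by luminescence after CellTiter-Glo addition to wells already read for beta-lactamase. Prior treatment: compound plus CDCA (50 uM final), 16 h, 37 C, HEK 293T FXR-bla cells.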

[6] = target: Vitamin D3 receptor (Homo sapiens) (UniProt P11473); test: qHTS assay to identify small molecule agonists of the vitamin D receptor (VDR) signaling pathway (AID 743222; calls by dose curve)
Outline: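 Cells carrying a VDR-driven beta-lactamase reporter are seeded at 2,000 per well and rested 4 h. Compounds in DMSO are added for 16 h at 37C, and FRET substrate fluorescence is measured after 2 h at room temperature.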

[7] = qHTS assay to identify small molecule agonists of the vitamin D receptor (VDR) signaling pathway - cell viability counter screen (AID 743224); further: series mostly up to about 63 µM; nearly all actives have a fitted effect of over 50% in size
Outline: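 Cells: VDR-bla, 2,000/well, settled 4 h. Treatment: compounds in DMSO, 16 h, 37C/5% CO2. Readout: CellTiter-Glo luminescence after 30 min RT.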

[8] = qHTS assay to identify small molecule antagonists of the vitamin D receptor (VDR) signaling pathway - cell viability counter screen (AID 743225); further: nearly all actives have a fitted effect of over 50% in size
Outline: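 Compounds were pinned onto VDR-bla HEK 293T cells together with 1-alpha,25-dihydroxyvitamin D3 at 3 nM final. After 16 h at 37C and 5% CO2 plus the reporter readout, cell viability was measured by CellTiter-Glo luminescence (30 min, room temperature).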

[9] = qHTS assay to identify small molecule agonists of the NFkB signaling pathway - cell viability counter screen (AID 1159515; calls by dose curve; further: series mostly up to about 61 µM; nearly all actives have a fitted effect of over 55% in size)
Outline: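 Cells are seeded (2,000 NFkB-bla ME-180 per well), rested overnight, and dosed with DMSO-dissolved compounds for 5 hr at 37 C. Viability is then read by CellTiter-Glo luminescence after 30 min at room temperature.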

[10] = qHTS assay to identify small molecule agonists of the endoplasmic reticulum stress response signaling pathway (AID 1159516; active means well fitted activation curve with a large enough effect in the signal ratio in the repeat runs, not every such curve was filed as active; the % refers to the signal ratio)
Outline: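 Cells are seeded at 1,500 per well and incubated overnight. Compounds in DMSO are added for 5 hr at 37 C, then beta-lactamase FRET substrate for 2 hr at room temperature, and fluorescence at 460 and 530 nm is measured.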

[11] = qHTS assay to identify small molecule agonists of the endoplasmic reticulum stress response signaling pathway - cell viability counter screen (AID 1159517; calls by dose curve)
Outline: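 Steps: seed 1,500 ESRE-bla HeLa cells per well; incubate overnight at 37 C, 5% CO2; add compounds in DMSO for 5 hr; run FRET substrate 2 hr RT; add CellTiter-Glo, wait 30 min, read luminescence.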

[12] = qHTS assay to identify small molecule antagonists of the retinoid-related orphan receptor gamma (ROR-gamma) signaling pathway - cell viability counter screen (AID 1159520); further: nearly all actives have a fitted effect of over 50% in size
Outline: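 Tet-on ROR gamma CHO cells were given compounds for 2 hr, then doxycycline hyclate at 1 uM final, and incubated 16 hr at 37 C. Viability was measured as ATP content by CellTiter-Glo luminescence.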

[13] = target: Nuclear receptor ROR-gamma (Homo sapiens) (UniProt P51449); test: qHTS assay to identify small molecule antagonists of the retinoid-related orphan receptor gamma (ROR-gamma) signaling pathway (AID 1159521)
Outline: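 Test compounds were applied to Tet-on RORγ CHO cells 2 h ahead of doxycycline hyclate (1 uM final). Luciferase reporter activity was quantified by luminescence after 16 h at 37 C and 5% CO2.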

[14] = qHTS assay to identify small molecule agonists of the AP-1 signaling pathway - cell viability counter screen (AID 1159525; calls by dose curve; further: nearly all actives have a fitted effect of over 55% in size)
Outline: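 Same-well cytotoxicity counter screen of the Tox21 10K library in ME-180 cells. The readout is ATP-dependent luminescence after 5 h compound treatment. Data are normalised to DMSO and tetra n-octyl ammonium bromide controls.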

[15] = qHTS assay to identify small molecule agonists of the AP-1 signaling pathway (AID 1159526; calls by dose curve)
[16] = target: Retinoic acid receptor RXR-alpha (Homo sapiens) (UniProt P19793); test: qHTS assay to identify small molecule agonists of the RXR signaling pathway (AID 1159527; calls by dose curve; further: nearly all actives have a fitted effect of over 35% in size)
Outline: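 Using 9-cis retinoic acid as the reference agonist, chemicals were tested in HEK 293T cells […] for 16 hr; substrate loading lasted 2 hr at room temperature.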

[17] = target: Peroxisome proliferator-activated receptor delta (Homo sapiens) (UniProt Q03181); test: qHTS assay to identify small molecule agonists of the peroxisome proliferator-activated receptor delta (PPARd) signaling pathway (AID 743212; calls by dose curve)
Outline: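 Read-out: beta-lactamase FRET fluorescence after 2 h room-temperature incubation with LiveBLAzer B/G substrate. Cells were HEK293H carrying a UAS-bla reporter for PPARd, treated at 37 C with DMSO-dissolved compounds.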

[18] = target: Peroxisome proliferator-activated receptor delta (Homo sapiens) (UniProt Q03181); test: qHTS assay to identify small molecule antagonists of the peroxisome proliferator-activated receptor delta (PPARd) signaling pathway (AID 743215; active means well fitted inhibition curve with a large enough effect in the signal ratio in the repeat runs, not every such curve was filed as active; the % refers to the signal ratio;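 further: cells stimulated with agonist L165041 at 300 nM final during compound exposure; series mostly up to about 62 µM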)
Outline: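 Cells: HEK293H with a UAS-driven beta-lactamase reporter responsive to PPARd. Compounds were co-added with L165041 (300 nM, final) and incubated 17 h at 37 C before a 2 h room-temperature FRET substrate step and fluorescence reading.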

[19] = qHTS assay to identify small molecule agonists of the farnesoid-X-receptor (FXR) signaling pathway - cell viability counter screen (AID 743218); further: nearly all actives have a fitted effect of over 45% in size
Outline: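 Cells were seeded, left 5 h at 37 C and 5% CO2, then dosed with compound in DMSO for 16 h. After the beta-lactamase FRET read, CellTiter-Glo was added and luminescence measured 30 min later.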

[20] = target: Vitamin D3 receptor (Homo sapiens) (UniProt P11473); test: qHTS assay to identify small molecule antagonists of the vitamin D receptor (VDR) signaling pathway (AID 743223; active means well fitted inhibition curve with a large enough effect in the signal ratio in the repeat runs, not every such curve was filed as active; the % refers to the signal ratio)
Outline: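 Inhibition of agonist-driven VDR signalling is scored in VDR-bla cells: 3 nM final 1alpha,25-dihydroxyvitamin D3 plus compound, 16 h at 37C, then beta-lactamase detection by FRET substrate fluorescence after 2 h.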

Measured: Potency

Retinoic acid receptor RXR-alpha (Homo sapiens), sequence (P19793 whole entry, looked up): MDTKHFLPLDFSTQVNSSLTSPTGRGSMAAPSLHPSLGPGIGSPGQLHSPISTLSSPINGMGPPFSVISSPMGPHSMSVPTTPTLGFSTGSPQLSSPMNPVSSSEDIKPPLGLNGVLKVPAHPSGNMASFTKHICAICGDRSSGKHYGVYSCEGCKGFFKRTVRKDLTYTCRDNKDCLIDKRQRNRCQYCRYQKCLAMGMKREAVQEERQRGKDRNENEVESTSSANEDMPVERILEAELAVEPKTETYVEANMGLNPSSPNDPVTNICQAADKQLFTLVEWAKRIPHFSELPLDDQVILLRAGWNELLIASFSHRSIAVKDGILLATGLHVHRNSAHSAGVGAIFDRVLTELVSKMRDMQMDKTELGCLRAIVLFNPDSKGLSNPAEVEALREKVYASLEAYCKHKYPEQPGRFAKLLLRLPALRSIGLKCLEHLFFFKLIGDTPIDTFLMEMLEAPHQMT
Peroxisome proliferator-activated receptor delta (Homo sapiens), sequence (Q03181 whole entry, looked up): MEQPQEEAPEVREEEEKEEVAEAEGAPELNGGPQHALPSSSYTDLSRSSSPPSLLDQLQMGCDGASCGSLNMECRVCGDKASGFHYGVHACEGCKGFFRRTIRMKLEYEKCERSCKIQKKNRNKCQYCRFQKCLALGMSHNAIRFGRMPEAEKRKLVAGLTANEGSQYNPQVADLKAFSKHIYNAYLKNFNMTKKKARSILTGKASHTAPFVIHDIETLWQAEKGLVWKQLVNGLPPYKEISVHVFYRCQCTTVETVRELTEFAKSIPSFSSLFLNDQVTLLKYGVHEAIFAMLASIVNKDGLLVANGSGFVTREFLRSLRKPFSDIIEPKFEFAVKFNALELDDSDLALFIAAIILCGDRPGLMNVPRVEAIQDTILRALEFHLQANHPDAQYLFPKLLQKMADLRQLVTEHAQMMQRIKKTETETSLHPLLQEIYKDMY
Bile acid receptor (Homo sapiens), sequence (Q96RI1 whole entry, looked up): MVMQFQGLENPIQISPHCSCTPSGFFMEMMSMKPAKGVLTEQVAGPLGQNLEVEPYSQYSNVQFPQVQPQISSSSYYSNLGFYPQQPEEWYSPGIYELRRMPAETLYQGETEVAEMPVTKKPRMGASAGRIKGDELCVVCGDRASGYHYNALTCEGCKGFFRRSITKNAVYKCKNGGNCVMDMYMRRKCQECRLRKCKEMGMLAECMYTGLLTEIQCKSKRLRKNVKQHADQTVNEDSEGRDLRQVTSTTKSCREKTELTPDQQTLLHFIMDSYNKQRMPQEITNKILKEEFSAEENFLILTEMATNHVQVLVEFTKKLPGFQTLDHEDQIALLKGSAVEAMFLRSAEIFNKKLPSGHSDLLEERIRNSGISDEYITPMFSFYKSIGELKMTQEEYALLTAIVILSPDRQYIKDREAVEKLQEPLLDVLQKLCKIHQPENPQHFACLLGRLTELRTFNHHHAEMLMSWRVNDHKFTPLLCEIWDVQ
Vitamin D3 receptor (Homo sapiens), sequence (P11473 whole entry, looked up): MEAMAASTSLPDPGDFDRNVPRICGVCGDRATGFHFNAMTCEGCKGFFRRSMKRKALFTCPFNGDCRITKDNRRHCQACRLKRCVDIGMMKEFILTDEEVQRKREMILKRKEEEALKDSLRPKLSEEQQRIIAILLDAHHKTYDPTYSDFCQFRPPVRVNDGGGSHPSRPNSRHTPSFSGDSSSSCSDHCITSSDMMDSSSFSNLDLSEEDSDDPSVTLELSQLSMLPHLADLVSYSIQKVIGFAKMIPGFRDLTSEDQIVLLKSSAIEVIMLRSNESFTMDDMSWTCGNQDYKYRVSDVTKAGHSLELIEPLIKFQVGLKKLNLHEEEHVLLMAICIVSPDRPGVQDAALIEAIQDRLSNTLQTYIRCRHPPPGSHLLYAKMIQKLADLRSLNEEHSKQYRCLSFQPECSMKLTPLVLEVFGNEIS

CS(=O)(=O)NC(=O)c1cc(Oc2ccc(C(F)(F)F)cc2Cl)ccc1[N+](=O)[O-]
not listed: [17] | [18] | [19] | [20]
inactive: all other assays above

C[N+](C)(C)CC(=O)[O-]
not listed: [3] | [4] | [6] | [20]
inactive: all other assays above

C=CC(Cl)CCl (centres undefined)
not listed: [17] | [18] | [19]
inactive: all other assays above

Cc1ccc([N+](=O)[O-])cc1
not listed: [3] | [4]
inactive: all other assays above

COP(=S)(OC)Oc1ccc(Sc2ccc(OP(=S)(OC)OC)cc2)cc1
not listed: [3] | [4]
inactive: all other assays above

CC1(C)Cc2cccc(O)c2O1
not listed: [3] | [4] | [17] | [18]
inactive: all other assays above

ClCC(Cl)CCl
not listed: [3] | [4]
inactive: all other assays above

Source: PubChem BioAssay (Tox21)
